Compounds with a hit are over-represented: about 7% of the library has one in this group of screens.
D3 antag: qHTS of D3 Dopamine Receptor Antagonist: qHTS | D(3) dopamine receptor (Homo sapiens), P35462 | D3R cells, DiscoveRx beta-arrestin luminescence, antagonist mode; active compounds read low | max response, negative = inhibition, % | 2.5% of 360,000 active | AID 652054, 2013; in the data active = max response below about -50%; inconclusive = no clear call, values can overlap the other calls
Target sequence (P35462 whole entry, looked up): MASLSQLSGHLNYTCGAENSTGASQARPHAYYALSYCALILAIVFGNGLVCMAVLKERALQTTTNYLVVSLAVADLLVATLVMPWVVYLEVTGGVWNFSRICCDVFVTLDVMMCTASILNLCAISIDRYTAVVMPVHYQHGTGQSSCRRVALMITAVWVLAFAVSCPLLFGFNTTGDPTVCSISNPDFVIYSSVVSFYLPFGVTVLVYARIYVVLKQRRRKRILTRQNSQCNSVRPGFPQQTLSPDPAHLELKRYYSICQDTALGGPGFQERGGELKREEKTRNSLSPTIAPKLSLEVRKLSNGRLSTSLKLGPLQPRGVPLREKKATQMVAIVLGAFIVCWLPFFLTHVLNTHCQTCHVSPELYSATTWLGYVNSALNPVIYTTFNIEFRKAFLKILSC
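Cells plated overnight at 1500 cells/well, then exposed to library compounds with dopamine controls for 90 minutes at 37 degrees C. DiscoveRx reagent added for 30–60 minutes at room temperature; luminescence read, quantitative HTS format.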
ATXN2 expr inh: Primary qHTS for Inhibitors of ATXN expression; HEK-293 ATXN2-luciferase reporter, luminescence, 24 h; Potency, µM (top dose mostly 57 µM), usual class: inhibitors; 0.72% of 360,000 active; note: nearly all actives have a fitted effect of over 55% in size
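ATXN2-luciferase reporter cells (luciferase flanked by upstream and downstream ATXN2 gene portions) were treated 24 h at 37 °C with compounds at up to 57 uM. SteadyGlo luminescence gave expression; GF-AFC fluorescence gave viability.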
ATXN viability: Viability Counterscreen for Primary qHTS for Inhibitors of ATXN expression | S2 cells (HEK-293 line with an ATXN2-luciferase reporter) viability, CellTiter-Fluor protease fluorescence, 24 h | Potency, µM (titrated, usually from 56.7 µM), usual class: cytotoxic | 0.49% of 400,000 active | AID 651635, 2014; note: nearly all actives have a fitted effect of over 40% in size
DRD3 agonist: qHTS of D3 Dopamine Receptor Agonist: qHTS. D(3) dopamine receptor (Homo sapiens), P35462. D3R DiscoveRx beta-arrestin cells, luminescence, 90 min. max activation, %. 0.58% of 410,000 active. AID 652048, 2013; in the data active = max activation above about 30%
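Agonist mode: compounds and dopamine controls were applied to plated cells for 90 min at 37 degrees C after an overnight attachment at 1500 cells/well. Luminescent read-out followed 30 - 60 minutes at room temperature with DiscoveRx detection reagent.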
IL-1B inflam inh: qHTS for Inhibitors of Inflammasome Signaling: IL-1-beta AlphaLISA Primary Screen | THP-1 LPS/ATP IL-1B secretion, AlphaLISA, 16 h; active compounds read low | activity change, % at 57.5 µM | 4.7% of 360,000 active | AID 743279, 2014; in the data active = activity change below about -50%; inconclusive = mostly about -30% to -49%
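Secreted IL-1B measured by AlphaLISA bead assay after 16 h compound exposure of THP-1 cells; compounds (final up to 57.5 uM) added 1 h before LPS (250 ng/mL) and ATP (1.25 mM) stimulation; lower signal means less secretion.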
a7 integrin act: qHTS for Activators of Integrin-Mediated Alleviation for Muscular Dystrophy; alpha7betagal myoblasts, beta-gal FDG fluorescence, 48 h; 0.064% of 350,000 active; AID 624291, 2012; Potency, µM (top dose mostly 38.3 µM), most hits filed as activators; note: nearly all actives have a fitted effect of over 60% in size
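Alpha7betagal+/- myoblasts (passage 13) were plated 16-24 hr, then exposed to compounds (1:260 dilution of DMSO stock) for 48 hours at 37C. After MPER lysis, β-galactosidase reporter activity was read as FDG fluorescence (ex 480/em 540) after 30 minutes.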
Numbers stand for hits. Unless noted, calls come from the whole dose curve; as a rule, active = well fitted curve in the direction sought with a large enough effect; inconclusive = small, poorly fitted or top-dose-only effect, or another doubt; inactive = no such curve, though single readings can be large; an effect the other way counts as inactive or inconclusive.

Cc1ccc(F)c(NC(=O)c2cncn2-c2ccccc2)c1 was read as D3 antag inactive, ATXN2 expr inh inactive, ATXN viability inactive, DRD3 agonist inactive, IL-1B inflam inh inactive and a7 integrin act inactive.
Screening O=c1[nH]c(Cc2ccccc2Cl)nc2ccccc12 returned D3 antag inactive, ATXN2 expr inh inactive, ATXN viability inactive, DRD3 agonist inactive, IL-1B inflam inh inactive and a7 integrin act inactive.
For C[C@H](NC(=O)c1nc[nH]c1C(=O)N1CCN(C(=O)OC(C)(C)C)CC1)C(=O)OCc1ccccc1 the results were D3 antag inactive, ATXN2 expr inh inactive, ATXN viability inactive, DRD3 agonist inactive, IL-1B inflam inh inactive and a7 integrin act inactive.
`CCOc1ccc(Nc2nc(N)nc(CCl)n2)cc1` gave D3 antag inactive, ATXN2 expr inh inconclusive, ATXN viability inconclusive, DRD3 agonist inactive, IL-1B inflam inh -96 and a7 integrin act inactive.
`COC(=O)[C@@]12C[C@@H](CC(=O)NCc3ccccc3)C(=O)N(Cc3ccco3)C1=CCC(C)(C)C2` gave D3 antag inactive, DRD3 agonist inactive and IL-1B inflam inh inactive.
Screening CC1(C(=O)OCC(=O)Nc2ccc3ccccc3c2)CC1(Cl)Cl (stereo not given) returned D3 antag inactive, ATXN2 expr inh inactive, ATXN viability inactive, DRD3 agonist inactive, IL-1B inflam inh -97 and a7 integrin act inactive.
`CN1CCN(CCCNc2nc3ccccc3c3nc(-c4ccccc4)nn23)CC1` gave D3 antag inactive, ATXN viability inactive, DRD3 agonist inactive, IL-1B inflam inh inactive and a7 integrin act inactive.
`N#Cc1c(NC(=O)CCN2C(=O)c3ccccc3C2=O)oc(-c2ccccc2)c1-c1ccccc1` gave D3 antag -85, ATXN2 expr inh inactive, ATXN viability inactive, DRD3 agonist inactive, IL-1B inflam inh inactive and a7 integrin act inactive.
C[C@@H]1CN([C@@H](C)CO)C(=O)c2cccc(NC(=O)C3CCCCC3)c2O[C@@H]1CN(C)Cc1ccc(Cl)c(Cl)c1 was read as D3 antag inactive, ATXN2 expr inh inconclusive, DRD3 agonist inactive, IL-1B inflam inh -90 and a7 integrin act inactive.
For COc1cc(-c2cc(C(=O)Nc3ccc(C)c(S(=O)(=O)N4CCOCC4)c3)c3ccccc3n2)cc(OC)c1OC the results were D3 antag inactive, ATXN2 expr inh inactive, ATXN viability inactive, DRD3 agonist 33, IL-1B inflam inh inactive and a7 integrin act inactive.
CCCc1cc(N2CCC(C(N)=O)CC2)nc(-c2ccccc2)n1 was read as D3 antag inactive, ATXN2 expr inh inactive, ATXN viability inactive, DRD3 agonist inactive, IL-1B inflam inh inconclusive and a7 integrin act inactive.
For Cc1ccc(-c2ccc(S(=O)(=O)Nc3cccnc3)cc2)cc1 the results were D3 antag inactive, ATXN2 expr inh inactive, DRD3 agonist inactive, IL-1B inflam inh inactive and a7 integrin act inactive.
Screening COC(=O)c1c(NC(=O)Cn2cnc([N+](=O)[O-])n2)sc2c1CCC(C)C2 (stereo not given) returned D3 antag inactive, ATXN2 expr inh inactive, ATXN viability inactive, DRD3 agonist inactive, IL-1B inflam inh -55 and a7 integrin act inactive.
`C=CCn1c(SCC(=O)Nc2ccc3c(c2)OCO3)nnc1-c1cc(Br)ccc1O` gave D3 antag -51.1, ATXN2 expr inh inactive, ATXN viability inactive, DRD3 agonist inactive, IL-1B inflam inh inactive and a7 integrin act inactive.
O=C(c1ccc([N+](=O)[O-])cc1)N1CCN(C(=O)c2cccnc2)CC1 was read as D3 antag inactive, ATXN2 expr inh inactive, ATXN viability inactive, DRD3 agonist inactive, IL-1B inflam inh inactive and a7 integrin act inactive.
O=c1oc2c(-c3cccc(F)c3)cc(O)cc2s1 was read as D3 antag inactive, ATXN2 expr inh inconclusive, ATXN viability inactive, DRD3 agonist inactive, IL-1B inflam inh inactive and a7 integrin act 4µM.
For COc1ccc(N=C2SC(CC(=O)Nc3ccccc3)C(=O)N2Cc2ccccn2)cc1 (stereo not given) the results were D3 antag inactive, ATXN2 expr inh inactive, ATXN viability inactive, DRD3 agonist inactive, IL-1B inflam inh -67.0 and a7 integrin act inactive.
Screening CC(C)Sc1ccccc1C(=O)Nc1ccc2c(c1)n(C)c(=O)n2C returned D3 antag inactive, ATXN2 expr inh inactive, ATXN viability inactive, DRD3 agonist inactive, IL-1B inflam inh inactive and a7 integrin act inactive.
CCN(CC)CCSc1nnc2c3cc(C)ccc3n(Cc3ccccc3)c2n1 was read as D3 antag inactive, ATXN2 expr inh inconclusive, ATXN viability 16µM, DRD3 agonist inactive, IL-1B inflam inh -67 and a7 integrin act inactive.
Screening COc1cccc(NC(=O)CN(C)C(=O)c2cccnc2Nc2cccc(C(F)(F)F)c2)c1 returned D3 antag inactive, ATXN2 expr inh inconclusive, ATXN viability inconclusive, DRD3 agonist inactive, IL-1B inflam inh -78 and a7 integrin act inactive.
`Cc1cccc(NC(=O)CNC(=O)[C@H]2O[C@@H](n3ccc(N)nc3=O)[C@H](O)[C@@H]2O)c1C` gave D3 antag inactive, ATXN2 expr inh inactive, ATXN viability inactive, DRD3 agonist inactive and IL-1B inflam inh inactive.
COC(=O)c1c(NC(=O)CN(C)CC(=O)Nc2ccc(C)cc2)sc2c1CCC(C)C2 (stereo not given) was read as D3 antag inactive, ATXN2 expr inh inactive, ATXN viability inactive, DRD3 agonist inactive, IL-1B inflam inh inactive and a7 integrin act inactive.
For O=C(CCl)NNC(=O)c1c(O)c2ccccc2[nH]c1=O the results were D3 antag inactive, ATXN2 expr inh inactive, ATXN viability inconclusive, DRD3 agonist inactive, IL-1B inflam inh -101.9 and a7 integrin act inactive.
`CC1(c2nnnn2Cc2ccccc2)CCC(=O)N1Cc1ccco1` (stereo not given) gave D3 antag inactive, ATXN2 expr inh inactive, ATXN viability inactive, DRD3 agonist inactive and IL-1B inflam inh inactive.
Screening COc1cc(C=C2CN(C)C(=O)C2=O)ccc1O returned D3 antag inactive, ATXN viability 28µM, DRD3 agonist inactive, IL-1B inflam inh inactive and a7 integrin act inactive.
For CC1=C(C(=O)N(C)C)CC(CC(=O)NCC2CCCCC2)C(=O)N1Cc1ccc(C(C)(C)C)cc1 (stereo not given) the results were D3 antag inactive, ATXN2 expr inh inconclusive, ATXN viability inconclusive, DRD3 agonist inactive, IL-1B inflam inh inactive and a7 integrin act inactive.
For NC(N)=N/N=C/c1ccc(OCc2ccccc2Cl)cc1 the results were D3 antag inactive, ATXN2 expr inh 14µM, ATXN viability 28µM, DRD3 agonist inactive, IL-1B inflam inh -103 and a7 integrin act inactive.
`CCOc1ccc(CNC(=O)Cn2c(=O)c3cccn3c3ccccc32)cc1` gave D3 antag inactive, ATXN2 expr inh inactive, ATXN viability inactive, DRD3 agonist inactive, IL-1B inflam inh inactive and a7 integrin act inconclusive.
`CCn1cnc2cc([N+](=O)[O-])ccc21` gave D3 antag inactive, ATXN2 expr inh inactive, ATXN viability inactive, DRD3 agonist inactive, IL-1B inflam inh inactive and a7 integrin act inconclusive.

High-throughput results as filed in PubChem BioAssay.
